The text below walks through data of PMC7862700, “An all-to-all approach to the identification of sequence-specific readers for epigenetic DNA modifications on cytosine”.

What all share (experiment): DAPPL (digital affinity profiling via proximity ligation, sequencing); 10 mM Tris-HCl pH 7.5, 50 mM NaCl, 1 mM DTT, 4% glycerol, room temperature, 30 min; GST-TFs on glutathione beads, 16-mer random dsDNA library, 0.1% formaldehyde crosslink after washing; high values mean tight binding
Common to all, as to details: protein: recombinant; tags: N-terminal GST; dsDNA, one strand shown

In one assay the target is T1, ELK1 (Homo sapiens, UniProt P19419 1-428).
T1 sequence: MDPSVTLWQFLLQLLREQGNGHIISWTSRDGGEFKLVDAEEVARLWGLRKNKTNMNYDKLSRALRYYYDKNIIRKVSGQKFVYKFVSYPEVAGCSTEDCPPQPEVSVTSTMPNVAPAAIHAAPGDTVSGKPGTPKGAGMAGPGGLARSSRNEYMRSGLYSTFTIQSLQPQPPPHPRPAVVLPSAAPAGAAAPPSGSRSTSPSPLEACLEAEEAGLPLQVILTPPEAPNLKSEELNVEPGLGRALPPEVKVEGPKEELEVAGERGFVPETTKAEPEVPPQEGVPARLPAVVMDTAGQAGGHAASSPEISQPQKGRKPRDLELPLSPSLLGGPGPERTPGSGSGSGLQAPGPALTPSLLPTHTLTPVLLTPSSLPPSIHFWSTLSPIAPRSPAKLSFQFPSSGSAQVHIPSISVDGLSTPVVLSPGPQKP
An outline of the steps:
(§1)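 The binding signal reported is, for every hexamer, its read frequency for a factor over its read frequency for the tag-only sample. Reads came from pools of yeast-expressed, GST-fused human transcription factors on glutathione beads, barcoded with DNA and mixed with that sample, which were incubated with 200 nmole of a random double-stranded 16-mer DNA library in Tris/NaCl/DTT/glycerol buffer at room temperature for 30 min. After washing, the pools were crosslinked with 0.1% formaldehyde, proximity-ligated with BsaI/T4 ligase for 1 h at 37 °C, PCR-amplified and sequenced on an Illumina NextSeq500.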

Another assay has as its target T2, GABPA (Homo sapiens, UniProt Q06546 1-454).
T2 sequence: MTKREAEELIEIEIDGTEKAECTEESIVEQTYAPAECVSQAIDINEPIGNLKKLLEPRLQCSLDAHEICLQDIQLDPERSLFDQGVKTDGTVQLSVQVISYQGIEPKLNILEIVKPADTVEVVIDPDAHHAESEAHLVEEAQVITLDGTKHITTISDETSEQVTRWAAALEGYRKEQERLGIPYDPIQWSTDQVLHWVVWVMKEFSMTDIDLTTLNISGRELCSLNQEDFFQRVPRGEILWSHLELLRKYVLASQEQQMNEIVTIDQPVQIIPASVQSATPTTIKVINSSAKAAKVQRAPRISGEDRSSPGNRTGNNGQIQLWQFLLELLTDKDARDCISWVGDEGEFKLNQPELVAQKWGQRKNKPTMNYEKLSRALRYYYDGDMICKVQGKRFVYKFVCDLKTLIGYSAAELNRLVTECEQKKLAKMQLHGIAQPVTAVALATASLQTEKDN
In outline:
as §1

Another assay addresses T3, ERG (Homo sapiens, UniProt P11308 1-479).
T3 sequence: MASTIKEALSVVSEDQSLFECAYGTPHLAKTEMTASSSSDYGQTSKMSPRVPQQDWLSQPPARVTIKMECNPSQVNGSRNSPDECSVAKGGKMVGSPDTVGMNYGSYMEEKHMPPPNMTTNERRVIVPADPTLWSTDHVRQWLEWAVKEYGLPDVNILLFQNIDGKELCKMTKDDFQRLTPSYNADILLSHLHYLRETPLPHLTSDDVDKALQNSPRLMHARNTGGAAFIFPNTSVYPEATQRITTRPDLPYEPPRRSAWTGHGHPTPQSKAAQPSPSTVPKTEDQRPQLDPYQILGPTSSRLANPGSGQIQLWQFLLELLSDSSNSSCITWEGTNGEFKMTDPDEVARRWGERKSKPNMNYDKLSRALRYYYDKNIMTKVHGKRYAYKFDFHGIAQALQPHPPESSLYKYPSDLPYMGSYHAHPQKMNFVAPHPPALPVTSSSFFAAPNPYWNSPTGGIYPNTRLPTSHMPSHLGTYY
An outline of the steps: as §1

The target of a further assay is SPIB (Homo sapiens, UniProt Q01892 1-262). An outline of the steps:
as §1

Another assay has as its target ETV5 (Homo sapiens, UniProt P41161 1-510). An outline of the steps:
as §1

In the next assay the target is T4, ELK4 (Homo sapiens, UniProt P28324-2 1-405).
T4 sequence: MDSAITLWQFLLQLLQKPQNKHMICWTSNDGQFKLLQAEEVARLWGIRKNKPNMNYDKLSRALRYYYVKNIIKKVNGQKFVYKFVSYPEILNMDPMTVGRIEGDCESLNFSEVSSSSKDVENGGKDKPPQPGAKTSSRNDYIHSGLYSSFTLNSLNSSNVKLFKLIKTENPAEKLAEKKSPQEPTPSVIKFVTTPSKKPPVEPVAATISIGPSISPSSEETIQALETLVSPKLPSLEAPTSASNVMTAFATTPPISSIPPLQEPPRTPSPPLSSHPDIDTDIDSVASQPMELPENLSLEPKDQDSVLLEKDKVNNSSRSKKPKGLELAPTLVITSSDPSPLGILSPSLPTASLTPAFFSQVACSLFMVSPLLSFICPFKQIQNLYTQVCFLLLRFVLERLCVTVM
In outline:
as §1

In a further assay the target is T5, ELF3 (Homo sapiens, UniProt P78545 1-371).
T5 sequence: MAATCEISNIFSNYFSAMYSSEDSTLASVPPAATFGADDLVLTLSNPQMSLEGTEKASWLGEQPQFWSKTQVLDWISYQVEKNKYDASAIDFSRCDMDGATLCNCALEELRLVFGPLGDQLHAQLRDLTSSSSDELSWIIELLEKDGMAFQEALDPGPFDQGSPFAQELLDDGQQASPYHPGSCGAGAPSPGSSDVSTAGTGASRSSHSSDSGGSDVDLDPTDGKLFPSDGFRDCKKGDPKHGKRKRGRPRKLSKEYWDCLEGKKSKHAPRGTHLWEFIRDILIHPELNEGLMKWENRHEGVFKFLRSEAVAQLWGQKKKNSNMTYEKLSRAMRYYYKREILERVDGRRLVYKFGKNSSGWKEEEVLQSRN
In outline:
as §1

Another assay deals with T6, ERF (Homo sapiens, UniProt P50548 1-548).
T6 sequence: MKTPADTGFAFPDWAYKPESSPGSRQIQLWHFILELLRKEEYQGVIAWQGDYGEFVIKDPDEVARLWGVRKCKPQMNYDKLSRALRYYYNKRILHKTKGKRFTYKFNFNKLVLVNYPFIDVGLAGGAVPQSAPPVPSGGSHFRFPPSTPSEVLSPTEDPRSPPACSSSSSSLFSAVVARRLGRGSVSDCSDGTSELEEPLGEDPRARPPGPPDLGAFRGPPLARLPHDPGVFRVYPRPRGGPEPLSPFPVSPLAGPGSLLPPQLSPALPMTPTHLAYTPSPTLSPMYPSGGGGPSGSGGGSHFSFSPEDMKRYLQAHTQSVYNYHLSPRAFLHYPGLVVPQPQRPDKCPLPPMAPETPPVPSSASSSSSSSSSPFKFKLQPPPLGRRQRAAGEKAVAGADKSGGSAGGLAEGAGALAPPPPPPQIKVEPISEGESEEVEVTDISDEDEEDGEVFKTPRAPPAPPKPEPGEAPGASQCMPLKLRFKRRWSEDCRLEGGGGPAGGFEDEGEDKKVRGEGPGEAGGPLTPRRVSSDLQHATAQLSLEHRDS
An outline of the steps: as §1

The target of the next assay is T7, ETS2 (Homo sapiens, UniProt P15036 1-469).
T7 sequence: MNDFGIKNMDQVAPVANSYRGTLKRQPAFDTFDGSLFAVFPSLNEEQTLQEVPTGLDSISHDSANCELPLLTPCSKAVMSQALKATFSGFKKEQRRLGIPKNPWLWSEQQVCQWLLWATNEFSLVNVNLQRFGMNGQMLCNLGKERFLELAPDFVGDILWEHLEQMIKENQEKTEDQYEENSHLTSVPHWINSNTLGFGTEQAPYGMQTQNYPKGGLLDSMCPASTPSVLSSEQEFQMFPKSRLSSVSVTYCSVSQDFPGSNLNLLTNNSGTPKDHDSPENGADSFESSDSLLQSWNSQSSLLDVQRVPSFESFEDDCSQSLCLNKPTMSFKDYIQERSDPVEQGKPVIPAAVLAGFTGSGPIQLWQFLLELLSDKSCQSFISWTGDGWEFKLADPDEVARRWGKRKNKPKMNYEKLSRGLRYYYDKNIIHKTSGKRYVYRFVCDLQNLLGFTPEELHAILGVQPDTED
An outline of the steps:
as §1

A further assay deals with T8, SPDEF (Homo sapiens, UniProt O95238 1-335).
T8 sequence: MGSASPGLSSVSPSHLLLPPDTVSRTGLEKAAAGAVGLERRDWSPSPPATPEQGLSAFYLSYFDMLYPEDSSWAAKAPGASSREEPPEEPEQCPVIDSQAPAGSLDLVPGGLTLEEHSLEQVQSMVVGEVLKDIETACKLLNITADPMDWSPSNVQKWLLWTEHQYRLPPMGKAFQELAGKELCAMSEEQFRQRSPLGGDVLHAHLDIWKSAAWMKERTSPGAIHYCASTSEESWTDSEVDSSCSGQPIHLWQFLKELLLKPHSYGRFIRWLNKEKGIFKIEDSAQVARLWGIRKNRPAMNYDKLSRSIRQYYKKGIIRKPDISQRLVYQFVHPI
In outline:
as §1

Another assay addresses T9, ETV3 (Homo sapiens, UniProt P41162-2 1-143).
T9 sequence: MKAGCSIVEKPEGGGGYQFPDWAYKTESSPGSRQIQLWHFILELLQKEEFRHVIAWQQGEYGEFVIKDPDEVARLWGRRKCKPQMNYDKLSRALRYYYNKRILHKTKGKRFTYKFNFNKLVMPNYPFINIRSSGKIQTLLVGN
In outline: as §1

Another assay has as its target T10, EHF (Homo sapiens, UniProt Q9NZC4 1-300).
T10 sequence: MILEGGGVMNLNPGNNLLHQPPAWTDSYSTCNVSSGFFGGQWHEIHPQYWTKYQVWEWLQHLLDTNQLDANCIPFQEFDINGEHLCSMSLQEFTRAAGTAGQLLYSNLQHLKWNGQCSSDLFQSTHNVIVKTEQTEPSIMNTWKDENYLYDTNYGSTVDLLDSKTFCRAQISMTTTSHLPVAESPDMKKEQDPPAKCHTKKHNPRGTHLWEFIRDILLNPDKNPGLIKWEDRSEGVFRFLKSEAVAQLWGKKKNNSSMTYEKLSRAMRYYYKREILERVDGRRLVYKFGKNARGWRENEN
In outline:
as §1

The target of the next assay is ETV1 (Homo sapiens, UniProt P50549 1-477). In outline: as §1
For a further assay, the target named is T11, ETV3L (Homo sapiens, UniProt Q6ZN32 1-361).
T11 sequence: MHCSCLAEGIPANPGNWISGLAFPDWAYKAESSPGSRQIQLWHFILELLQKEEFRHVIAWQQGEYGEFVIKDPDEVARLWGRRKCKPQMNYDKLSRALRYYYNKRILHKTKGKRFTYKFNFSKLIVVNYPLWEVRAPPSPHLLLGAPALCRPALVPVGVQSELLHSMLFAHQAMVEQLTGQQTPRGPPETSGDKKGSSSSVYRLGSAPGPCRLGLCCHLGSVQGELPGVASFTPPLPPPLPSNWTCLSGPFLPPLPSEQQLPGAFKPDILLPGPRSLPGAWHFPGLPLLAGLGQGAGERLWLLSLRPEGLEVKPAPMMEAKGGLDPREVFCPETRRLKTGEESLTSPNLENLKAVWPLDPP
An outline of the steps:
as §1

The target of another assay is T12, ETV7 (Homo sapiens, UniProt Q9Y603 1-341).
T12 sequence: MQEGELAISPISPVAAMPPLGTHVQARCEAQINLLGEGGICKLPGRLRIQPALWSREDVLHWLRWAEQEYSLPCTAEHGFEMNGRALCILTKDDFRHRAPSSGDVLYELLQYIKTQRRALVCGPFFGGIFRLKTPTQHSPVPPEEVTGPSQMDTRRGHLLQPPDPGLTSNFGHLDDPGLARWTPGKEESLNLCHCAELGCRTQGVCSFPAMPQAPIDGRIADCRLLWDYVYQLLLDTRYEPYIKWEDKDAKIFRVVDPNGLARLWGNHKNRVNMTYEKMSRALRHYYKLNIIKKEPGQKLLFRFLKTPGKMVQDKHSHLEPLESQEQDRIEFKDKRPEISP
In outline:
as §1

Another assay concerns the target ETV6 (Homo sapiens, UniProt P41212 1-452). An outline of the steps:
as §1

SPIB, sequence (Q01892 whole entry): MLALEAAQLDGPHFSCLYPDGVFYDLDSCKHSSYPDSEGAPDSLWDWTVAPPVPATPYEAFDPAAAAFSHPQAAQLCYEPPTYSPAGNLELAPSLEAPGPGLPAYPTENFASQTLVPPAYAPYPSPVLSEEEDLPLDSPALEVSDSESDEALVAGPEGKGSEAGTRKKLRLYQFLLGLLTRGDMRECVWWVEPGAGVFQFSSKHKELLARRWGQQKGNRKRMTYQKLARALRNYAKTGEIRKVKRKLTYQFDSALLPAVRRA
ETV5, sequence (P41161 whole entry): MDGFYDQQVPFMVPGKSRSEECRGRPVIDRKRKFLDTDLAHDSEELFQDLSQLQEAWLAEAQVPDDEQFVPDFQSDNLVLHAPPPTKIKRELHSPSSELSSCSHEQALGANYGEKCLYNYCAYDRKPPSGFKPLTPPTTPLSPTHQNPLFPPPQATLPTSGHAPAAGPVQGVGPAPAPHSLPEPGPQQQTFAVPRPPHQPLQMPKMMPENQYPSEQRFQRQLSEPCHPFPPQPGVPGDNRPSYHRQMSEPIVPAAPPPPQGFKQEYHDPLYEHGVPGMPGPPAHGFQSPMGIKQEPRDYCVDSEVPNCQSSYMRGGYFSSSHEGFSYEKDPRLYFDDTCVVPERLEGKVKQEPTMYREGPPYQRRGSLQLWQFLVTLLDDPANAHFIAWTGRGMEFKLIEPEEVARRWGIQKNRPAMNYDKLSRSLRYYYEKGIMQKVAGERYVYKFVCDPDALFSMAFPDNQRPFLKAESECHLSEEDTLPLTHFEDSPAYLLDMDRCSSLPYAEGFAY
ETV6, sequence (P41212 whole entry): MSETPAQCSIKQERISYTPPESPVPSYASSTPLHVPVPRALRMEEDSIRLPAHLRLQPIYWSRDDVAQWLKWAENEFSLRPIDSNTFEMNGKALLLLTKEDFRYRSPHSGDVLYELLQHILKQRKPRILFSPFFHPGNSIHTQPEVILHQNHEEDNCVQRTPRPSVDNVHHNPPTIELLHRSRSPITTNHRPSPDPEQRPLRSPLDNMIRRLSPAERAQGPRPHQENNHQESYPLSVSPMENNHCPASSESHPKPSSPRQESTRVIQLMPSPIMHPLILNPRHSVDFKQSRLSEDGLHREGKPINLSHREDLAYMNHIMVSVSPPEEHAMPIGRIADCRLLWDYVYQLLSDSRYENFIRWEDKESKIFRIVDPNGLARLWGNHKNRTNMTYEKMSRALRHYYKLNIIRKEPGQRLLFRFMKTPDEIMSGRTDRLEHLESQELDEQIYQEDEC
ETV1, sequence (P50549 whole entry): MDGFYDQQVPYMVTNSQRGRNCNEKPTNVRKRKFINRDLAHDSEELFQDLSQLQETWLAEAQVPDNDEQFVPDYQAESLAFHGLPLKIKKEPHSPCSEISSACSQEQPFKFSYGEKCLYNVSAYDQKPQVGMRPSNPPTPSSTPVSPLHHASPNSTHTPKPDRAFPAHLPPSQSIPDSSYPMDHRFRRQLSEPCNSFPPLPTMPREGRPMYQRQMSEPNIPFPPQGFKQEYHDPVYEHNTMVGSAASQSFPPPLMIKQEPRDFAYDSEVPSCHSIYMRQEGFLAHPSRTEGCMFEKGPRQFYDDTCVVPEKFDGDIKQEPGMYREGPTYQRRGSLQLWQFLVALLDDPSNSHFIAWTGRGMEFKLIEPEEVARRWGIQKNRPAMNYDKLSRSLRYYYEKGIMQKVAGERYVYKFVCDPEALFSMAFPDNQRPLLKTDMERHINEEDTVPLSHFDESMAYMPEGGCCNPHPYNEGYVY

With TAGTAG, the binding signal was 1.02 fold enrichment (6-mer frequency, TF over GST control) with ELK1; 1.01 fold enrichment (6-mer frequency, TF over GST control) with GABPA; 1.01 fold enrichment (6-mer frequency, TF over GST control) with ERG; 1.02 fold enrichment (6-mer frequency, TF over GST control) with SPIB; 1.04 fold enrichment (6-mer frequency, TF over GST control) with ETV5; 1.02 fold enrichment (6-mer frequency, TF over GST control) with ELK4. Moreover, the binding signal is 1.1 fold enrichment (6-mer frequency, TF over GST control) with ELF3; 1.02 fold enrichment (6-mer frequency, TF over GST control) with ERF; 1.06 fold enrichment (6-mer frequency, TF over GST control) in the assay with ETS2; 1.02 fold enrichment (6-mer frequency, TF over GST control) in the assay with SPDEF; 1.13 fold enrichment (6-mer frequency, TF over GST control) with ETV3.

Take AGGATG: the binding signal with ERG is 1.1 fold enrichment (6-mer frequency, TF over GST control); with EHF it was 1.09 fold enrichment (6-mer frequency, TF over GST control); with SPIB, 1.1 fold enrichment (6-mer frequency, TF over GST control); with ETV5 it was 1.09 fold enrichment (6-mer frequency, TF over GST control); with ETV1, 1.05 fold enrichment (6-mer frequency, TF over GST control); with ETV3L it was 1.06 fold enrichment (6-mer frequency, TF over GST control). In addition, the binding signal with ETS2 was 1.07 fold enrichment (6-mer frequency, TF over GST control); in the assay with SPDEF, 1.51 fold enrichment (6-mer frequency, TF over GST control); with ETV7, 1.04 fold enrichment (6-mer frequency, TF over GST control); in the assay with ETV3 it was 1.13 fold enrichment (6-mer frequency, TF over GST control); with ETV6 it was 1.08 fold enrichment (6-mer frequency, TF over GST control).
